According to PubChem BioAssay AID1345083 (National Center for Advancing Translational Sciences (NCATS), 2018):
The whole screen tested about 94,000 compounds, of which about 6,200 (6.6%) were called active. Another 31% or so got no clear call; they are omitted. For the sample, actives were picked, then their nearest neighbours and some compounds at random. Values without a mark were called inactive. Calls come from the whole dose curve; as a rule, active = well fitted inhibition curve with a large enough effect; inconclusive = small, poorly fitted or top-dose-only effect; inactive = flat fitted curve, though single readings scatter.

Assay: Cytotoxic Profiling in HEK 293 Cell Line of Diverse Libraries Using Quantitative High-Throughput Screening; note: nearly all actives have a fitted effect of over 60% in size
Details: HEK 293 viability, ATP luminescence (CellTiter-Glo), 48-72 h; series mostly up to 115 µM; activity change, negative = cytotoxicity: at the top concentration
Outline: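 250 HEK 293 cells/well; compound by pintool; incubated 48 or 72 hr at 37 degree Celsius; CellTiter-Glo added, 10 min RT, luminescence imaged.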
% is set by controls: 0 for no effect and ±100 for the full control effect; potency is the fitted concentration of half-maximal effect.

Compound	activity change, negative = cytotoxicity	outcome	Potency
CC(C)C1=NOC2(CCN(C3CCCCC3)CC2)C1	4.53% [at 172 µM]		
Cc1cc(=O)n(CC(=O)N2C[C@H](CO)C[C@H](CN(C)C)C2)nc1C	-2.93%		
O=C1NC2(Cc3ccccc31)CN(Cc1cscn1)C2		inactive [at 172 µM]	
Cc1ccc(N2CC(c3noc(-c4cc(Cl)ccc4F)n3)CC2=O)cc1 (centres undefined)	-2.57%		
CCC(CC)N1CCN(C(=O)c2ccc3c(c2)N(S(C)(=O)=O)CC3)CC1	-6.68%		
CC(C)c1ccc(N2C(=O)N[C@@H]3CCN(C(=O)c4ccc(C(C)(C)C)cc4)[C@@H]3C2=O)cc1			79.4 µM (active)
O=C1NC2(Cc3ccccc31)CN([S+](=O)([O-])c1cccc(C(F)(F)F)c1)C2	-6.46%		
CN1CCCCCC1C(=O)NCc1cccnc1Oc1ccccc1F (centres undefined)	-23.7%		
Cc1cc(C)n(C2CN(c3cc(C4CC(O)C4)nc(C)n3)C2)n1 (centres undefined)	3.05%		
COc1ccc(CC(=O)N2CCC3(CC2)CC(O)CCO3)cc1OC (centres undefined)	-5.09%		
O=C(Nc1ccccc1Br)N1CCC2(CC1)SCC(=O)N2Cc1ccco1	-26.1%		
COc1ccc(NC(=O)N2C[C@@H](F)C[C@H]2C(=O)N2CCCCC2)c(C)c1		inactive	
O=C(c1ccccc1F)N1CCC(c2nn(-c3ccc(F)cc3)c(=O)[nH]2)CC1	-24.9%		
COc1ccc(-c2cc(N3CCN(C(=O)c4ccncc4)CC3)n[nH]2)cc1	-19.5%		
O=C(NC1CC1)[C@@H]1C[C@H](Oc2ccccc2)CN1C(=O)CN1CCCCCC1	-5%		
CNC(=O)c1cc(C)nc2onc(C3CCN(C(=O)c4ccc(C(F)(F)F)cc4)C3)c12 (centres undefined)	-23.2%		
Cc1ccc(C(=O)N2CCC(CCC(=O)N3CCc4ccccc4C3)CC2)cc1			44.7 µM (active)
O=C(C1CCCCC1)N1CC2(Cc3ccccc3NC2=O)C1	-17.9%		
O=C(c1ccccc1)N1Cc2ccccc2CC2(CCCN2CC2CCNC2)C1 (centres undefined)			79.4 µM (active)
O=C(c1ccccc1F)N1CCC(c2nn(-c3ccc(Cl)cc3)c(=O)[nH]2)CC1			79.4 µM (active)
COc1ccc(CN2CCC3(CC2)COc2ccccc2CN3)cc1		inactive	
COCc1cc(C[C@@H]2CC[C@H](O)[C@@H](CN(C)C)O2)no1	2.42% [at 230 µM]		
CCOC(=O)C1=C(C)NC(=O)NC1c1ccccc1 (centres undefined)		inactive	
Cc1noc(C)c1[S+](=O)([O-])N1CCn2c(nnc2-c2ccccc2)C1	-23.3%		
Cc1ccc(CN2CCOC[C@H]2c2ncc(-c3cccc(F)c3)[nH]2)cc1			70.8 µM (active)

Compound	activity change, negative = cytotoxicity	outcome	Potency
C#CCNC(=O)C1CCc2nnc(-c3ccccc3OC)n21 (centres undefined)	-6.52%		
Cc1ncccc1C(=O)N1CCC2(CC1)CC(CO)N(C(=O)c1ccccc1)C2 (centres undefined)	-21.8%		
COc1ccccc1CNC(=O)c1nn(CC2CC2)c2c1CNCC2	-11%		
CCOc1ccccc1C(=O)N1CCC(N2CC3CC(C2)[C@H]2CCCC(=O)N2C3)CC1 (some centres undefined)	-0.534%		
O=C(NCC1CCN(c2cc(-c3ccc(Cl)cc3)[nH]n2)CC1)c1ccc(=O)[nH]c1	-5.24%		
Cc1nc(CC(=O)N2C[C@@H](CN3CCCCCC3)[C@@H](CO)C2)cs1	-2.94%		
O=C(O)CCc1cc2n(n1)CCCN(C(=O)CN1CCOC1=O)C2	-3.14%		
COc1ccccc1Nc1ncc2c(n1)CN(C(=O)COc1ccccc1)CCN2	-45.3% [at 172 µM]		
Cc1noc(C)c1S(=O)(=O)N1CCCN(c2nc3ncccc3o2)CC1	0.408%		
CN(C)C(=O)C1=NOC2CN(C(=O)c3ccn(C)n3)CC12 (centres undefined)		inactive [at 172 µM]	
COCCNC(=O)C1COC2(CCN(C(=O)c3ccc(F)cc3)CC2)N1C(=O)c1ccccc1C (centres undefined)	-16.6%		
O=C(NC1CCCN(c2cc(-c3ccc(F)cc3)[nH]n2)C1)c1ccc(Br)cc1 (centres undefined)			39.8 µM (active)
COC[C@H]1CCCN1Cc1nc(C2(O)CCN(CC3CCCCC3)CC2)cs1		inactive	
O=C(N[C@@H]1C[C@H](Cn2cc(-c3cccnc3)nn2)[C@@H](O)[C@H]1O)c1ccccc1	4.8%		
COc1ccc(-c2ccc3ncn(Cc4ccccc4)c(=O)c3n2)cc1OC	-29% [at 172 µM]		
COCCN1C(=O)c2ccccc2C(C(=O)NC2CC2)C12CCCCC2 (centres undefined)	-7.97%		
O=C(Nc1ccc(-c2nnc3n2CCCC3)cc1)c1ccccn1		inactive	
CC(C)(C)c1ccnc(N[C@H]2CO[C@H]3[C@@H]2OC[C@@H]3NC(=O)CC2(CC(=O)O)CCCC2)n1		inactive	
COCCNC(=O)c1cnc2n[nH]c(-c3ccccc3OC)c2n1	-20.1% [at 172 µM]		
COc1ccccc1-c1cccc(CN2CCCC(C(=O)NCC3CC3)C2)c1 (centres undefined)			39.8 µM (active)
CN1CC(C(=O)NCc2ccccc2)NC1=O (centres undefined)		inactive [at 172 µM]	
O=C(Cn1ccn2nc(-c3ccc(F)cc3)c(CO)c2c1=O)Nc1ccc(F)cc1F	11.8%		
O=C(NCc1ccccc1-n1cncn1)C1CC(=O)N(Cc2ccccn2)C1 (centres undefined)	-7.73%		
C[C@H]1[C@@H]2[C@H]3OC(=O)[C@@H](C)[C@@H]3CC[C@@]2(C)CC[C@@H]1NC(=O)Cc1ccccc1			100 µM (active)
